Screening results (PubChem BioAssay)
In the library only some 3% were active in any assay of this set; here they are far more common.
PAFAH2 inh: PAFAH2 enzyme inhibitors, primary screen, biochemical, fluorescence polarization, human; Platelet-activating factor acetylhydrolase 2, cytoplasmic (Homo sapiens), Q99487; recombinant PAFAH2, FP-rhodamine activity probe; inhibition, % at 3.39 µM; actives 0.99% (n = 340,000); AID 492956, 2010;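 active means inhibition above the mean over all tested compounds plus 3 SD, cut at about 30% in these data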;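 further: inhibitors block probe labeling of enzyme so polarization drops; 0% = enzyme with DMSO and 100% = wells lacking PAFAH2 protein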
Fh CTSL1 inh: Fasciola hepatica cathepsin L1 inhibitors, primary screen, counter-screen for PFM18AAP inhibitor project, biochemical, QFRET, fluorogenic peptide substrate; recombinant F. hepatica cathepsin L1, Z-Leu-Arg-MCA fluorescence; inhibition, % at 5.96 µM; actives 0.49% (n = 300,000);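 active means inhibition above the mean of all tested compounds plus 3 SD, set per screening campaign, cut at about 17% in these data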;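 further: 0% = plate median of test compound wells and 100% = 1 µM Z-Phe-Ala-diazomethylketone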
pPAFAH inh: pPAFAH enzyme inhibitors, primary screen, biochemical, fluorescence polarization, human. Platelet-activating factor acetylhydrolase (Homo sapiens), Q13093. recombinant pPAFAH, FP-rhodamine probe fluorescence polarization. inhibition, % at 3.39 µM. actives 1.5% (n = 330,000). AID 463082, 2010;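 active means inhibition above the mean inhibition across the screen plus 3 SD, cut at about 25% in these data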;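 further: inhibitors block binding of the rhodamine activity-based probe so polarization drops; 0% = enzyme with DMSO and 100% = wells lacking pPAFAH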
PP5 primary: PP5 phosphatase inhibitors, primary screen, biochemical, fluorescence; inhibition, % at 6.7 µM; AID 1987, 2009; Serine/threonine-protein phosphatase 5 (Homo sapiens), P53041; actives 0.18% (n = 320,000); purified PP5c, OMFP substrate fluorescence;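 active means inhibition above the campaign's mean inhibition across all tested compounds plus 3 SD, cut at about 9.5% in these data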;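 further: 0% = DMSO only and 100% = 100 µM cantharidin control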
Target sequence (P53041 whole entry, looked up): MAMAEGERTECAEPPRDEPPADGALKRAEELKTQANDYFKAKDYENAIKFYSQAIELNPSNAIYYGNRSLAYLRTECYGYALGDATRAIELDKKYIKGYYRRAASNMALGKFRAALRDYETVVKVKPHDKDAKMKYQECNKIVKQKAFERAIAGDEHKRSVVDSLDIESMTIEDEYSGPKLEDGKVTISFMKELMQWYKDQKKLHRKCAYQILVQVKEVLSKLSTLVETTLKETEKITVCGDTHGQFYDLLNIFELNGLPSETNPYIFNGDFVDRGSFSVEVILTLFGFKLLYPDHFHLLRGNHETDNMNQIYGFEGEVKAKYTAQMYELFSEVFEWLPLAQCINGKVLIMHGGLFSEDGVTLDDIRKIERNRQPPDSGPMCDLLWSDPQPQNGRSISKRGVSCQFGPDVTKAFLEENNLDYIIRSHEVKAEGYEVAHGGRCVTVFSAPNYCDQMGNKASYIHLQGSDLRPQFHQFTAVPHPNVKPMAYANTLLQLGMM
PAFAH1B2 FP inh: PAFAH1B2 enzyme inhibitors, primary screen, biochemical, fluorescence polarization, human; Platelet-activating factor acetylhydrolase IB subunit alpha2 (Homo sapiens), P68402; recombinant PAFAH1B2, FP-rhodamine activity probe; inhibition, % at 3.39 µM; actives 1.2% (n = 340,000);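 active means inhibition above the mean of all tested compounds plus 3 SD, cut at about 24% in these data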;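 further: 0% = enzyme with DMSO and 100% = wells lacking PAFAH1B2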
PAFAH1B3 inh: PAFAH1B3 enzyme inhibitors, primary screen, biochemical, fluorescence polarization, human | Platelet-activating factor acetylhydrolase IB subunit alpha1 (Homo sapiens), Q15102 | recombinant PAFAH1B3, FP-rhodamine probe | actives 0.28% (n = 340,000) | inhibition, % at 3.39 µM;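 active means inhibition above the screen-wide average of all tested compounds plus 3 SD, cut at about 25% in these data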;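 further: 0% = enzyme with DMSO only and 100% = wells lacking PAFAH1B3 protein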
Target sequence (Q15102 whole entry, looked up): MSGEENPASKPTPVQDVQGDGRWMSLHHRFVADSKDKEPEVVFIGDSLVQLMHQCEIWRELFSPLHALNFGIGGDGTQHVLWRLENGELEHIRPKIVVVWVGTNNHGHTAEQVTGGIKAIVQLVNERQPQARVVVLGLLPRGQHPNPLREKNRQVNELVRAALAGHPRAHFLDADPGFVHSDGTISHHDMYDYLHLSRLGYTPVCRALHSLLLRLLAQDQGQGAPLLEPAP
pPAFAH FP conf: pPAFAH (PLA2G7) enzyme inhibitors, confirmation, biochemical, fluorescence polarization, human; inhibition, % at 3.39 µM; actives 72% (n = 2,300); shares compounds with pPAFAH inh; recombinant pPAFAH, FP-Rh probe fluorescence polarization;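 active means mean inhibition of the triplicate above the hit cutoff set for the earlier primary screen, cut at about 25% in these data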;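 further: 0% = enzyme with DMSO and 100% = wells lacking pPAFAH enzyme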
PAFAH2 FP conf: PAFAH2 enzyme inhibitors, confirmation, biochemical, fluorescence polarization, human | AID 493030, 2011 | shares compounds with PAFAH2 inh | recombinant PAFAH2, FP-rhodamine activity probe | inhibition, % at 3.39 µM | actives 65% (n = 2,300);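 active means mean inhibition over three repeats above a set limit taken from the earlier primary screen, cut at about 30% in these data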;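 further: inhibitor blocks binding of rhodamine activity probe so polarization falls; 0% = enzyme with DMSO and 100% = wells lacking PAFAH2 protein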
PAFAH1B3 confirm: PAFAH1B3 enzyme inhibitors, confirmation, biochemical, fluorescence polarization, human. shares compounds with PAFAH1B3 inh. inhibition, % at 3.39 µM. actives 30% (n = 390). recombinant PAFAH1B3, FP-Rh activity-based probe;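 active means average inhibition over triplicate runs above the hit cutoff set in the earlier primary screen, cut at about 25% in these data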;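 further: 0% = enzyme with DMSO and 100% = wells lacking PAFAH1B3 protein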
Active calls of the source: *; . = no result given.

SMILES	PAFAH2 inh	Fh CTSL1 inh	pPAFAH inh	PP5 primary	PAFAH1B2 FP inh	PAFAH1B3 inh	pPAFAH FP conf	others
Cn1cnnc1SCC(=O)NC1CC1	3.3	.	2.4	.	4.7	7.7	.
O=C(O)c1cccc(NC2=C(Cl)C(=O)c3ccccc3C2=O)c1	21.1	.	.	.	13.3	27.3*	.	PAFAH1B3 confirm=23.5
Cc1cc(O)c(C=O)c2c1C(=O)Oc1c(CO)c(O)c3c(c1O2)C(O)OC3=O (configuration not stated)	48.3*	1.8	89.2*	1.8	2.9	32.7*	26.6*
Nc1nnc(SCC(=O)Nc2cccnc2Cl)s1	0.5	0.6	-11.7	2.0	2.4	4.0	.
Cc1ccc(C(=O)OCC(=O)NCc2cccs2)cc1S(=O)(=O)N1CCOCC1	48.6*	-20.5	13.7	0.3	-1.4	2.2	.	PAFAH2 FP conf=38.4*
Cc1cnc(C(=O)OCC(=O)Nc2ccc(C)c(S(=O)(=O)N3CCOCC3)c2)cn1	-0.7	.	-4.2	.	2.8	13.7	.
O=C(O/N=C(\c1ccccc1)c1ccncc1)c1ccccc1Cl	25.3	9.1	45.4*	-1.2	88.0*	8.7	23.4
CCN1C(=O)C2C(c3ccccc3F)NC(Cc3ccc(O)cc3)(C(=O)OC)C2C1=O (configuration not stated)	7.4	1.6	47.6*	2.1	6.9	7.0	2.3
N#CC(=C(O)CN1CCN(c2ccccc2F)CC1)c1nc(-c2ccc(Cl)cc2)cs1	4.3	.	.	.	0.6	8.1	.
CC(=O)c1c(C)[nH]c(C(=O)OCC(=O)Nc2cccc(S(=O)(=O)N(C)C)c2)c1C	30.6*	-12.6	-5.0	-1.3	10.6	9.4	.	PAFAH2 FP conf=31.2*
Cc1cc(C)cc(OCC(=O)Nc2ccc(N3CCCC3)cc2)c1	7.8	1.8	36.0*	0.2	-1.8	3.3	29.8*
COc1cccc(NC(=O)Nc2cc(C(=O)NCC3CCCO3)ccc2N2CC3CC(C2)c2cccc(=O)n2C3)c1 (configuration not stated)	7.3	2.8	62.4*	-2.4	0.8	9.5	61.2*
O=C(CSc1nnc(Cc2ccccc2)o1)Nc1ccc(N2CCOCC2)cc1	11.7	.	1.6	.	3.8	11.4	.
CCOc1ccc(NC(=S)NC(=O)/C=C/c2ccc(C)cc2)c([N+](=O)[O-])c1	-8.8	2.9	38.2*	0.2	-1.8	-20.9	-2.5
CCCCC(=Nc1ccc(N)cc1)C1=C(O)C(C(=O)OC)C(C)(C)CC1=O (configuration not stated)	10.5	2.8	37.9*	1.7	9.6	14.4	8.1
O=C(O)c1ccc(-n2cccc2/C=N\NC(=O)c2cc3cc(Br)ccc3o2)cc1	25.8	2.1	47.6*	1.2	2.7	12.1	24.9*
COc1ccc(NC(=O)CCN2CCN(c3ccccc3F)CC2)c(OC)c1	-0.1	-2.1	5.7	0.6	0.4	4.7	.
CC(=O)N1CCN(c2ccc(NCc3ccc(-c4ccc(Br)cc4)o3)cc2)CC1	8.2	.	41.2*	.	7.1	12.2	26.2*
Cc1ccc(C(C)C)c(OCc2ccc(C(=O)N/N=C/c3cccc(O)c3O)cc2)c1	21.6	-0.9	54.2*	1.8	15.6	33.2*	51.7*	PAFAH1B3 confirm=12.5
COc1ccccc1CCNC(=O)CNC(=O)Cc1cccc2ccccc12	-6.8	-2.9	4.0	5.6	5.9	3.7	.
N/C(Cc1ccc(Cl)cc1)=N\OC(=O)c1ccc2ccccc2c1	35.9*	4.1	20.1	2.4	1.5	-4.4	.	PAFAH2 FP conf=30.3*
CSCCC(NC(=O)c1ccco1)c1nc2ccccc2[nH]1 (configuration not stated)	6.0	-0.7	4.0	0.1	-0.6	-0.7	.
CCN(CC)S(=O)(=O)c1cc(NC(=O)Cc2ccc(S(=O)(=O)N3CCOCC3)s2)ccc1Cl	22.3	.	.	.	-5.3	-6.5	.
O=C(COC(=O)c1cccs1)NC1CCCC1	80.8*	-1.8	12.2	0.3	-1.0	0.9	.	PAFAH2 FP conf=74.3*
Cc1ccc(C(CC(=O)O)NC(=O)c2ccc(S(=O)(=O)N3CC(C)OC(C)C3)cc2)cc1 (configuration not stated)	-7.2	.	3.1	2.9	0.3	7.5	.
SMILES	PAFAH2 inh	Fh CTSL1 inh	pPAFAH inh	PP5 primary	PAFAH1B2 FP inh	PAFAH1B3 inh	pPAFAH FP conf	others
COC(=O)c1ccc(S(=O)(=O)NCc2ccco2)n1C	-2.1	-1.2	4.1	-1.1	-1.4	9.7	.
COc1ccc(C(=O)OCC(=O)NCc2cccs2)c(OC)c1OC	71.8*	.	6.0	.	6.8	12.8	.	PAFAH2 FP conf=64.7*
CC(Cc1ccc(O)c(O)c1)C(C)Cc1ccc(O)c(O)c1 (configuration not stated)	.	-1.3	70.3*	7.0	.	.	79.0*
CC1CCc2cc(F)ccc2N1S(=O)(=O)c1ccc(F)cc1 (configuration not stated)	1.2	0.7	2.9	1.2	15.4	5.2	.
O=C(CSc1ccc(S(=O)(=O)N2CCOCC2)cn1)Nc1ccc(F)c(F)c1	1.4	.	-3.1	-1.0	-0.7	5.5	.
CCCn1nc([N+](=O)[O-])c(C(C#N)c2nc3ccccc3s2)c(Cl)c1=O (configuration not stated)	60.1*	2.5	56.5*	7.7	15.2	14.5	51.4*
COc1ccc(-n2cccc2/C=C2\C(=N)N3N=C(c4ccco4)SC3=NC2=O)cc1	26.7	1.1	47.2*	4.3	0.4	-7.1	62.5*
O=C(N/N=C/c1ccc(N2CCOCC2)cc1)c1ccc(NS(=O)(=O)c2cccs2)cc1	0.0	1.6	6.6	0.5	-0.1	1.9	.
CC1CCC(NC(=O)CSc2nnc(-c3cccnc3)o2)CC1 (configuration not stated)	1.5	.	5.1	-1.0	3.6	1.2	.
CC(NC(=O)Cn1ccsc1=N)C12CC3CC(CC(C3)C1)C2 (configuration not stated)	19.5	-3.4	-0.7	3.5	8.0	-0.3	.
O=C(OCc1cc(=O)n2ccsc2n1)c1ccccc1NCCO	3.9	.	73.8*	.	4.3	4.3	3.8
O=C(Cc1nnc(NC(=O)c2ccccc2)s1)N/N=C/c1ccc(O)cc1	8.3	1.8	6.5	-2.5	6.0	11.4	.
